# Source: publication PMC7862700, “An all-to-all approach to the identification of sequence-specific readers for epigenetic DNA modifications on cytosine”
# Assays:
# Test in all cases: DAPPL (digital affinity profiling via proximity ligation, sequencing); 10 mM Tris-HCl pH 7.5, 50 mM NaCl, 1 mM DTT, 4% glycerol, room temperature, 30 min; GST-TFs on glutathione beads, 16-mer random dsDNA library, 0.1% formaldehyde crosslink after washing; high values mean tight binding
# FLI1 = molecular target: T1, FLI1 (Homo sapiens, UniProt Q01543 1-452); conditions: protein: recombinant; tags: N-terminal GST; dsDNA, one strand shown
# T1 sequence: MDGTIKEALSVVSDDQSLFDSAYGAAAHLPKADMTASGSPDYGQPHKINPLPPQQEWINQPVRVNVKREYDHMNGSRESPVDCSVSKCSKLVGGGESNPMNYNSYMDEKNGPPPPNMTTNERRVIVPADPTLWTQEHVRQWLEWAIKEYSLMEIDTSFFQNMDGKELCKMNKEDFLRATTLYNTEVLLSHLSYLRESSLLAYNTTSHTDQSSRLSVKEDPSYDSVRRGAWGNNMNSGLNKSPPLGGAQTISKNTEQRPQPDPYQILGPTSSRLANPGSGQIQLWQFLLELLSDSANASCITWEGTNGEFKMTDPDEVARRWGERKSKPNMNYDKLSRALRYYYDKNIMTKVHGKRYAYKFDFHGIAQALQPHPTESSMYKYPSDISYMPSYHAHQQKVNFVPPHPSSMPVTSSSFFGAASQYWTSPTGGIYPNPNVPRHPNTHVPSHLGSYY
# Outline: (§1)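 Binding signal is given per hexamer as its read frequency for a factor divided by its frequency in the tag-only sample. GST-fused human transcription factors were expressed in yeast, captured on glutathione beads, barcoded with DNA and pooled with that sample, then incubated with 200 nmole of a 16-mer random double-stranded DNA library in Tris/NaCl/DTT/glycerol buffer for 30 min at room temperature. The pools were then washed, crosslinked, proximity-ligated, amplified by PCR and sequenced on an Illumina NextSeq500.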
# ELK1 = molecular target: T2, ELK1 (Homo sapiens, UniProt P19419 1-428); conditions: protein: recombinant; tags: N-terminal GST; dsDNA, one strand shown
# T2 sequence: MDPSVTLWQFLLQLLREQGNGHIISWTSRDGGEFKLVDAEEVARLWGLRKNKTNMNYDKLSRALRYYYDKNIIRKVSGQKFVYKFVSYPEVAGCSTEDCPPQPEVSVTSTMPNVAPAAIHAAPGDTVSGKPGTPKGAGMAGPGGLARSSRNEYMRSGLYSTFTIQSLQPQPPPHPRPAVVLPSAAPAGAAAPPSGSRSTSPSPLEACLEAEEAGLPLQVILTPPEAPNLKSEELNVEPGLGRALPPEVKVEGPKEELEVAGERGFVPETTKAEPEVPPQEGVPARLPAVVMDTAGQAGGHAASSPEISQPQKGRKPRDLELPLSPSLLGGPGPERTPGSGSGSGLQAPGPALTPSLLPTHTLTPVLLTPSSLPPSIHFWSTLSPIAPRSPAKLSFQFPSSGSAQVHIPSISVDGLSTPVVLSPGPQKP
# Outline: as §1
# GABPA = molecular target: T3, GABPA (Homo sapiens, UniProt Q06546 1-454); conditions: protein: recombinant; tags: N-terminal GST; dsDNA, one strand shown
# T3 sequence: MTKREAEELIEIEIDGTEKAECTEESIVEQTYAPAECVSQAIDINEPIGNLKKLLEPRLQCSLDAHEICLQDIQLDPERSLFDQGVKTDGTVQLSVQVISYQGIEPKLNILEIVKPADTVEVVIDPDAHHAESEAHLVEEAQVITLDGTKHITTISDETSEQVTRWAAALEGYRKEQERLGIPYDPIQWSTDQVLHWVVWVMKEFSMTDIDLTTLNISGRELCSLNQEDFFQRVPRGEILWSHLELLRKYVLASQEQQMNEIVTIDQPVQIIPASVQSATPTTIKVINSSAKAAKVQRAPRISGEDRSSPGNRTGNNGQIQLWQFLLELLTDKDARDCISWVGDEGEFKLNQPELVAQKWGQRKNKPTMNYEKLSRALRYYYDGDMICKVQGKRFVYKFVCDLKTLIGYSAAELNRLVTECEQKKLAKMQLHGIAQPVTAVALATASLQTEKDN
# Outline: as §1
# ERG = molecular target: T4, ERG (Homo sapiens, UniProt P11308 1-479); conditions: protein: recombinant; tags: N-terminal GST; dsDNA, one strand shown
# T4 sequence: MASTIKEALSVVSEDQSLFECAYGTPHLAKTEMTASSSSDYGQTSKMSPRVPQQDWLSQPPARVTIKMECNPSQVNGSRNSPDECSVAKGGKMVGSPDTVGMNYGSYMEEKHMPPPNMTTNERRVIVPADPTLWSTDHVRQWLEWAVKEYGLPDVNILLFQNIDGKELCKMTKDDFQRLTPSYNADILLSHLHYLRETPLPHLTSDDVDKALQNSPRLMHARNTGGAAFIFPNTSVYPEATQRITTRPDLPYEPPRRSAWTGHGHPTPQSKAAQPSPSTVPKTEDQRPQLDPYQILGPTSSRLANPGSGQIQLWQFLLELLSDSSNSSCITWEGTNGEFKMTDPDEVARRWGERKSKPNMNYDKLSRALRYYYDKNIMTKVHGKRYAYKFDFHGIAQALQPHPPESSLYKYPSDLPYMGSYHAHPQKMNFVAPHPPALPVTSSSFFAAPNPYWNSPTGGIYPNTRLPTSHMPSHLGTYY
# Outline: as §1
# ELF1 = ELF1 (Homo sapiens, UniProt P32519 1-619); conditions: protein: recombinant; tags: N-terminal GST; dsDNA, one strand shown
# Outline: as §1
# EHF = molecular target: T5, EHF (Homo sapiens, UniProt Q9NZC4 1-300); conditions: protein: recombinant; tags: N-terminal GST; dsDNA, one strand shown
# T5 sequence: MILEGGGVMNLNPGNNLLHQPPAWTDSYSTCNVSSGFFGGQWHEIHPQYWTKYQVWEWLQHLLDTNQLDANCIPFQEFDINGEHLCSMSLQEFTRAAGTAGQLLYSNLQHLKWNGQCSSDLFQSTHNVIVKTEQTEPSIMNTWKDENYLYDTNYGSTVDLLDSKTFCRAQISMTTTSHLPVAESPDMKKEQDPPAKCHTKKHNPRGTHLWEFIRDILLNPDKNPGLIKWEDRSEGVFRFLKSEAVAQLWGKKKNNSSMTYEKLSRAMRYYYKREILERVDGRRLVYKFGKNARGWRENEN
# Outline: as §1
# SPI1 = SPI1 (Homo sapiens, UniProt P17947 1-270); conditions: protein: recombinant; tags: N-terminal GST; dsDNA, one strand shown
# Outline: as §1
# SPIB = SPIB (Homo sapiens, UniProt Q01892 1-262); conditions: protein: recombinant; tags: N-terminal GST; dsDNA, one strand shown
# Outline: as §1
# ELK3 = molecular target: T6, ELK3 (Homo sapiens, UniProt P41970 1-407); conditions: protein: recombinant; tags: N-terminal GST; dsDNA, one strand shown
# T6 sequence: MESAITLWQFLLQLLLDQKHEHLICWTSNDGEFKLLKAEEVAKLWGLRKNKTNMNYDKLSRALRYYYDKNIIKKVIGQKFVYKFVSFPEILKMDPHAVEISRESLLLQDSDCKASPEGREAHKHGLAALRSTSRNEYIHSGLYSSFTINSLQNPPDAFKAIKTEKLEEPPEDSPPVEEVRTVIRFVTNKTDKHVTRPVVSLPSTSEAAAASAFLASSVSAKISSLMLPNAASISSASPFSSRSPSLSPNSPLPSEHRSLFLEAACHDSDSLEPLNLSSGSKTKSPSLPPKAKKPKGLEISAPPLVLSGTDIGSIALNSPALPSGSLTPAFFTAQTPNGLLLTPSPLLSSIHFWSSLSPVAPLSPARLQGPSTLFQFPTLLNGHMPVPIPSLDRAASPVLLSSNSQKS
# Outline: as §1
# FEV = molecular target: T7, FEV (Homo sapiens, UniProt Q99581 1-238); conditions: protein: recombinant; tags: N-terminal GST; dsDNA, one strand shown
# T7 sequence: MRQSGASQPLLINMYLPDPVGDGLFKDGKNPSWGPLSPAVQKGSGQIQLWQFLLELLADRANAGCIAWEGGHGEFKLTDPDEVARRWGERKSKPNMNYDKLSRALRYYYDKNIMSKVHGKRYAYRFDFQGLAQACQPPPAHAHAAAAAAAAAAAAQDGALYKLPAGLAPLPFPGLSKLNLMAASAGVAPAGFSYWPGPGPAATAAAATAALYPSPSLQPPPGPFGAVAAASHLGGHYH
# Outline: as §1
# ETV5 = ETV5 (Homo sapiens, UniProt P41161 1-510); conditions: protein: recombinant; tags: N-terminal GST; dsDNA, one strand shown
# Outline: as §1
# HSF1 = HSF1 (Homo sapiens, UniProt Q00613 1-529); conditions: protein: recombinant; tags: N-terminal GST; chain copies: 3; dsDNA, one strand shown
# Outline: as §1
# SPIC = molecular target: T8, SPIC (Homo sapiens, UniProt Q8N5J4 1-248); conditions: protein: recombinant; tags: N-terminal GST; dsDNA, one strand shown
# T8 sequence: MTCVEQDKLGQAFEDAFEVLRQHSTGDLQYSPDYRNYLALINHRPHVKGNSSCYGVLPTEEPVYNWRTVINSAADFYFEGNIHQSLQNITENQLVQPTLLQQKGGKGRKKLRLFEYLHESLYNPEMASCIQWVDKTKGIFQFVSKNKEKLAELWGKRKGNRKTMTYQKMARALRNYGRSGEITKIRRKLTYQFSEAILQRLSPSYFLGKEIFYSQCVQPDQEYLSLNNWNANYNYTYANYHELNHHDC
# Outline: as §1
# ELF4 = ELF4 (Homo sapiens, UniProt Q99607 1-663); conditions: protein: recombinant; tags: N-terminal GST; dsDNA, one strand shown
# Outline: as §1
# ELK4 = molecular target: T9, ELK4 (Homo sapiens, UniProt P28324-2 1-405); conditions: protein: recombinant; tags: N-terminal GST; dsDNA, one strand shown
# T9 sequence: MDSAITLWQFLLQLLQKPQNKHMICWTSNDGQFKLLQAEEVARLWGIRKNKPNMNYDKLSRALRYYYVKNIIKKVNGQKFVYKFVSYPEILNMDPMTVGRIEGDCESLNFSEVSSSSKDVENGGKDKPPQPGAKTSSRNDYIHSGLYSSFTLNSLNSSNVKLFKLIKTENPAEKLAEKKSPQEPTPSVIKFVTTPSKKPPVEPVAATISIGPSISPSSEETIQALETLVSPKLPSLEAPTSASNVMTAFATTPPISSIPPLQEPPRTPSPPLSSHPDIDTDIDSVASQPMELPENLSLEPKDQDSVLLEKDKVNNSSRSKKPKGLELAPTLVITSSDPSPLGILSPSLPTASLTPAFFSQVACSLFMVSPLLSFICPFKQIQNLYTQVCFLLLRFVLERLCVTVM
# Outline: as §1
# ETV2 = molecular target: T10, ETV2 (Homo sapiens, UniProt O00321 1-342); conditions: protein: recombinant; tags: N-terminal GST; dsDNA, one strand shown
# T10 sequence: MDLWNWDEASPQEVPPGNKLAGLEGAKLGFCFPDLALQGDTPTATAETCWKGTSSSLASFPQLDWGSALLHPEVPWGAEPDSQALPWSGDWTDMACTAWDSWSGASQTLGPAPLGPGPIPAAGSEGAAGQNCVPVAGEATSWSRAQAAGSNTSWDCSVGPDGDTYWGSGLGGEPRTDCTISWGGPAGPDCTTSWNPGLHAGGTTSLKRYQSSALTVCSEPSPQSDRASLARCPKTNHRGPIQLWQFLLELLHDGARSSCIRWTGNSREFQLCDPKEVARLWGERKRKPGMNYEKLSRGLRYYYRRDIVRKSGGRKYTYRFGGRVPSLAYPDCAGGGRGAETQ
# Outline: as §1
# ELF3 = molecular target: T11, ELF3 (Homo sapiens, UniProt P78545 1-371); conditions: protein: recombinant; tags: N-terminal GST; dsDNA, one strand shown
# T11 sequence: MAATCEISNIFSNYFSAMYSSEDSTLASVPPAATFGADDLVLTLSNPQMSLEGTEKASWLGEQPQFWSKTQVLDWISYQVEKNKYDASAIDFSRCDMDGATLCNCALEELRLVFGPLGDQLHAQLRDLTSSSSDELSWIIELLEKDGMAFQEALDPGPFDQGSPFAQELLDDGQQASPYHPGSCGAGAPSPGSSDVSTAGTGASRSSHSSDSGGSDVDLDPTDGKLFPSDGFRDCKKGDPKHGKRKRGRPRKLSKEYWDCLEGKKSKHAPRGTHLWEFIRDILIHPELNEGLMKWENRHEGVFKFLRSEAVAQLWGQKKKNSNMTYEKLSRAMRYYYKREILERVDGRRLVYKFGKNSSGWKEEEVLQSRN
# Outline: as §1
# CRX = CRX (Homo sapiens, UniProt O43186 1-299); conditions: protein: recombinant; tags: N-terminal GST; dsDNA, one strand shown
# Outline: as §1
# ETV1 = ETV1 (Homo sapiens, UniProt P50549 1-477); conditions: protein: recombinant; tags: N-terminal GST; dsDNA, one strand shown
# Outline: as §1
# Chain of CRX (O43186 whole entry): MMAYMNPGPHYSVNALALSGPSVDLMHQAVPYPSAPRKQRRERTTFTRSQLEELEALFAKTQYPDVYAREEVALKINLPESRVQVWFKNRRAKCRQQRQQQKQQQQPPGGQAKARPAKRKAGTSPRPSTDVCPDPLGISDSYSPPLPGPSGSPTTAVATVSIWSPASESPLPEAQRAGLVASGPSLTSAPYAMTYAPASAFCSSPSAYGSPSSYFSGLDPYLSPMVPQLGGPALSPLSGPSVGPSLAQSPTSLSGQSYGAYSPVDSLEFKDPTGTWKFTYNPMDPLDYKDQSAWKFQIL
# Chain of ELF1 (P32519 whole entry): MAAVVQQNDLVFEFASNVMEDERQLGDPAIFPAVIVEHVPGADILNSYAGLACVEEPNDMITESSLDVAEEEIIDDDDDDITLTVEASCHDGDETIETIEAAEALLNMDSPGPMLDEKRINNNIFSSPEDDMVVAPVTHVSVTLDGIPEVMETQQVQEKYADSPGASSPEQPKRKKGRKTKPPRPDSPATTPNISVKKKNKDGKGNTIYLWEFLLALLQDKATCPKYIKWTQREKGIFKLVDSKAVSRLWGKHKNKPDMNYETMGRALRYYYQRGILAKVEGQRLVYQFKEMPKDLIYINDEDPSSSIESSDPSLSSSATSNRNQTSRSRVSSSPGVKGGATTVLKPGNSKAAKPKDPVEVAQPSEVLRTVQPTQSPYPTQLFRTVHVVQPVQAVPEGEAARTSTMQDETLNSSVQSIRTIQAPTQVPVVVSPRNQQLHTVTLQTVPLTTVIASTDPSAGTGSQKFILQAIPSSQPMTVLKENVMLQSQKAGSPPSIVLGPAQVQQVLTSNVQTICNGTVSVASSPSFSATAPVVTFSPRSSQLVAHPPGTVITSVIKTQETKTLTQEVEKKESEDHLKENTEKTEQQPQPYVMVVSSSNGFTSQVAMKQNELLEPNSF
# Chain of ETV5 (P41161 whole entry): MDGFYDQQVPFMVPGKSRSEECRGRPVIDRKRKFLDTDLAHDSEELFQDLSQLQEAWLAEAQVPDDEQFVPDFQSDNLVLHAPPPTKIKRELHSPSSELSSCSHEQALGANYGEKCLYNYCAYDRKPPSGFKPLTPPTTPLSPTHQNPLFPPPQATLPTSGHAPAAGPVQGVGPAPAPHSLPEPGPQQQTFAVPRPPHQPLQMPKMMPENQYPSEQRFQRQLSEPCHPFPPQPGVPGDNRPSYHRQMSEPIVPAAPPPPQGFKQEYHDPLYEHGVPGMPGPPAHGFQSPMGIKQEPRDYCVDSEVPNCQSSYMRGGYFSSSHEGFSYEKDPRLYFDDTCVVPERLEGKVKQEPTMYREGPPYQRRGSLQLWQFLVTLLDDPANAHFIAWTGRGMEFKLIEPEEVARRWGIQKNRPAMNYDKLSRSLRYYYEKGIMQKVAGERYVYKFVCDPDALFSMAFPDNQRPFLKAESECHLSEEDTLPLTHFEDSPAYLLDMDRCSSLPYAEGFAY
# Chain of SPIB (Q01892 whole entry): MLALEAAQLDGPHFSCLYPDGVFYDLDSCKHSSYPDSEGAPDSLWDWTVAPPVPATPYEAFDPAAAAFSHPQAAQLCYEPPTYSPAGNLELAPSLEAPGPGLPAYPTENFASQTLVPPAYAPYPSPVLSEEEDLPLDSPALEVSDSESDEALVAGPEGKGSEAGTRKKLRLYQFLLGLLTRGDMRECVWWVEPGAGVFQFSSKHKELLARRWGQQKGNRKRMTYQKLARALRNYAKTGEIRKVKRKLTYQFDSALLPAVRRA
# Chain of HSF1 (Q00613 whole entry): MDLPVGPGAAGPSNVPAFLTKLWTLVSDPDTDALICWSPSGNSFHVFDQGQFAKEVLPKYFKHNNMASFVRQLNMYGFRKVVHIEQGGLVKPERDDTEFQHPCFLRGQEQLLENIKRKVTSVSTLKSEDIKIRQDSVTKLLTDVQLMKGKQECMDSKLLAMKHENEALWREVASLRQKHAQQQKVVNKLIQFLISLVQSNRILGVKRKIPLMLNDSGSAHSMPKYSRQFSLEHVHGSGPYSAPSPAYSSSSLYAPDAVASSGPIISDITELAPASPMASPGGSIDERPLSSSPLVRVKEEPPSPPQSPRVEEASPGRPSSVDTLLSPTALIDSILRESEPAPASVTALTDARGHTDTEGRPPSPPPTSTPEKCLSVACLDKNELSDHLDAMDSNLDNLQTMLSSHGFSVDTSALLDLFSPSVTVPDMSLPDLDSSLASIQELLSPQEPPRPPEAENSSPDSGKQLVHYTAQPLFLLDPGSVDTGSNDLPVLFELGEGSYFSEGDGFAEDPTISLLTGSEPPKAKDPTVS
# Chain of ETV1 (P50549 whole entry): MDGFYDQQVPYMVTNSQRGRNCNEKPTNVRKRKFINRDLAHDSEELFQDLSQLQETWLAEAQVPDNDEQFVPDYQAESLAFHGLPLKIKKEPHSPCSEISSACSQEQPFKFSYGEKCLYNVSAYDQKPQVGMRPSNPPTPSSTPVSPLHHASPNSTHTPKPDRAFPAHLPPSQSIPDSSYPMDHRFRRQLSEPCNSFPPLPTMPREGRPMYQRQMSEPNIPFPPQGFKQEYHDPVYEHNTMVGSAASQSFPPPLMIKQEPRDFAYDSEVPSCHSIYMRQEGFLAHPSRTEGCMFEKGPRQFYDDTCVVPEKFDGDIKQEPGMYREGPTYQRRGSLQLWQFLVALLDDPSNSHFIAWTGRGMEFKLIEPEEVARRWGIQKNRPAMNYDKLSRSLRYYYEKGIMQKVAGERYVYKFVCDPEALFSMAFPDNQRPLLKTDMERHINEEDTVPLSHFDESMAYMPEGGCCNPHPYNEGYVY
# Chain of ELF4 (Q99607 whole entry): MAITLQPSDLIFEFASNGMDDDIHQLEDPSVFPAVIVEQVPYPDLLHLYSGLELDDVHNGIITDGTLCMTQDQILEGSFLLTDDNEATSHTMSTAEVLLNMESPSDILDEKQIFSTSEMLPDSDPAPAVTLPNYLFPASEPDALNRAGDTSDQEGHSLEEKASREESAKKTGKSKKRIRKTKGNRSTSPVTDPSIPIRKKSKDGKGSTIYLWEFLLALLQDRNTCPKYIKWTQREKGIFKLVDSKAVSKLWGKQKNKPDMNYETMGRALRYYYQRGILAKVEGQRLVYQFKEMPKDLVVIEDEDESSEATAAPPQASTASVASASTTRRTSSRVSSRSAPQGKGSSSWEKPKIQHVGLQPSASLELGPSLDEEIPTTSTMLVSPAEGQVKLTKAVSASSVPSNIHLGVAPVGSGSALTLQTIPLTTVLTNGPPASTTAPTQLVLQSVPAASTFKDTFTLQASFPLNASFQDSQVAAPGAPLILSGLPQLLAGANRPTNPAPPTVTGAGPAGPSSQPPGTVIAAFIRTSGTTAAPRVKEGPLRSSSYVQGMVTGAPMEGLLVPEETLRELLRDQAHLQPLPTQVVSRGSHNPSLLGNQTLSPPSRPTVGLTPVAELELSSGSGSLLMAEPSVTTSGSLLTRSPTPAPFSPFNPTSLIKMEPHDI
sequence,measurement,setting,value
TTTGCG,binding signal,FLI1,"1.27 fold enrichment (6-mer frequency, TF over GST control)"
same,binding signal,ELK1,"1.29 fold enrichment (6-mer frequency, TF over GST control)"
same,binding signal,GABPA,"1.26 fold enrichment (6-mer frequency, TF over GST control)"
same,binding signal,ERG,"1.14 fold enrichment (6-mer frequency, TF over GST control)"
same,binding signal,ELF1,"1.27 fold enrichment (6-mer frequency, TF over GST control)"
same,binding signal,EHF,"1.19 fold enrichment (6-mer frequency, TF over GST control)"
same,binding signal,SPI1,"1.32 fold enrichment (6-mer frequency, TF over GST control)"
same,binding signal,SPIB,"1.19 fold enrichment (6-mer frequency, TF over GST control)"
same,binding signal,ELK3,"1.11 fold enrichment (6-mer frequency, TF over GST control)"
same,binding signal,FEV,"1.13 fold enrichment (6-mer frequency, TF over GST control)"
same,binding signal,ETV5,"1.29 fold enrichment (6-mer frequency, TF over GST control)"
same,binding signal,HSF1,"1.3 fold enrichment (6-mer frequency, TF over GST control)"
same,binding signal,SPIC,"1.37 fold enrichment (6-mer frequency, TF over GST control)"
same,binding signal,ELF4,"1.21 fold enrichment (6-mer frequency, TF over GST control)"
same,binding signal,ELK4,"1.03 fold enrichment (6-mer frequency, TF over GST control)"
same,binding signal,ETV2,"1.13 fold enrichment (6-mer frequency, TF over GST control)"
same,binding signal,ELF3,"1.3 fold enrichment (6-mer frequency, TF over GST control)"
same,binding signal,CRX,"1.31 fold enrichment (6-mer frequency, TF over GST control)"
same,binding signal,ETV1,"1.34 fold enrichment (6-mer frequency, TF over GST control)"
